In PubChem BioAssay AID777 (Sanford-Burnham Center for Chemical Genomics, 2007):
In all, about 96,000 compounds went through this assay and about 19,000 (20%) were called active.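 How the source made its calls: active means blocking of liver enzyme CYP2C9 beyond about 50% at 5 µM (limit read from the data); inactive means the rest.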 Not all results are given here.

Molecular target: Cytochrome P450 2C9 (Homo sapiens) (UniProt P11712)
Assay: blockers of cytochrome P450 2C9 activity – biochemical, luminescence, ADME assay, primary screen (AID 777)
Settings: CYP2C9 Supersomes, luciferin-H conversion, at 5 µM, active compounds read high

Chain of Cytochrome P450 2C9 (Homo sapiens) (P11712 whole entry, looked up): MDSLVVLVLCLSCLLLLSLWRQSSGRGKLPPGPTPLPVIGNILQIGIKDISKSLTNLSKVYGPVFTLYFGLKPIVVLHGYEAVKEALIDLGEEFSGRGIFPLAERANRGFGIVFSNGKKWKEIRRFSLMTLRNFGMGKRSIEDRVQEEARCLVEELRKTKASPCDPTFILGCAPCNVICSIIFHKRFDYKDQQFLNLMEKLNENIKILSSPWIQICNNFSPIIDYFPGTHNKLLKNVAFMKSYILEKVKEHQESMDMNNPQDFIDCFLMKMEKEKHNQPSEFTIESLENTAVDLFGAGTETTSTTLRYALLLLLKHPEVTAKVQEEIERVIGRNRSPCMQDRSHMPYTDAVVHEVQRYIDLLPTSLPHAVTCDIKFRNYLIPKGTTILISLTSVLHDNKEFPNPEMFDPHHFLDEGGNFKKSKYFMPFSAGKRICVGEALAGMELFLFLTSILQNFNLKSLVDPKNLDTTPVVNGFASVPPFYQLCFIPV

inhibition, active:
CCOC(=O)c1nnn(-c2nonc2-n2cccc2)c1CN1CCC(C(=O)OCC)CC1 94.8%
CCCNS(=O)(=O)c1ccc(CCC(=O)NCc2cccnc2)cc1 76.8%
COc1ccc(Br)cc1CN1CCN(C(=O)c2cccc(OC)c2OC)CC1 52.9%
Cc1nnc(SCCCn2c(N3CCCCC3)nc3c2c(=O)[nH]c(=O)n3C)s1 59.5%
CC1=C(C(=O)Nc2ccccc2)C(c2cccs2)C(C#N)=C(SCC#N)N1 (stereo not drawn) 87.5%
O=C(Nc1ccc(Br)cc1)C1CCC(=O)N1Cc1ccccc1Cl (stereo not drawn) 89.5%
Cc1c(Br)c([N+](=O)[O-])nn1C(C)C(=O)Nc1nccs1 (stereo not drawn) 73.2%
CCOC(=O)N1CCC(O)(c2cc(C)c(C)cc2C)CC1 67.1%
CC(C)CCNc1nc(N2CCCC2)c2c(c1C#N)CCN(C)C2 69.7%
CCCN(CCC)C(=O)C1c2ccccc2Oc2ccccc21 53.1%
CCCCc1cc(=O)oc2cc(C)cc(OCc3nn[nH]n3)c12 67.5%

inhibition, inactive:
O=C(Nc1cc(C(F)(F)F)ccc1Cl)c1cc2nc3c(c(C(F)(F)F)n2n1)CCCC3 -42.8%
COc1ccc(C(F)(F)F)cc1N/C=C\c1nnnn1-c1ccc(C)cc1 44.6%
Cc1ccc(Oc2ccc3c(c2)C(=O)N(c2cccc4cccnc24)C3=O)cc1 -11.5%
CC(C)c1cc(C(=O)O)n[nH]1 1.1%
Cn1c(=O)c2c(nc(NCCc3ccccc3)n2Cc2ccccc2)n(C)c1=O 5.6%
COc1ccc(-n2c(Cc3cccn3C)nnc2SCC(=O)Nc2cc(C)cc(C)c2)cc1 28.5%
O=C(O)CSCC(=O)Nc1cccc(C(F)(F)F)c1 18.9%
CC(=O)N=c1ncn(CC(COC(C)=O)OC(C)=O)c2nc[nH]c12 (stereo not drawn) 10.5%
CC(C)N(C(=O)Cn1c(SCC(=O)N2CCN(c3ccccc3)CC2)nc2ccccc21)C(C)C 14.3%
COc1ccc(C2C=C(c3ccc(Br)cc3)Nc3nc(NS(C)(=O)=O)nn32)cc1 (stereo not drawn) -11.7%
FC(F)(F)c1ccc2nnc(-c3c(Cl)cccc3Cl)n2c1 25.7%
COc1ccc(C(=O)N(CCN2CCOCC2)CC(=O)NC2CCCC2)cc1OC -13.4%
Cc1ccc(CS(=O)(=O)CCC(=O)NC2CC2)cc1 -3.7%
Cc1[nH]c2ccccc2c1C(=O)COC(=O)C(C)C -5%
CC1CC2=C(CC1/C=N/NC(N)=S)C(C)(C)CCC2 (stereo not drawn) 43.1%
Clc1ccc(Cl)c(Oc2ccc(Oc3nc(Cl)ccc3Cl)cc2)n1 -102%
Cc1cnc(NC(=O)CSc2nnc(C)s2)s1 8.4%
C=CCOc1c2ccc(C(=O)N(CC)c3ccc(OC)cc3)cc2nn1C 47.3%
CCC(C)Sc1nc(C)nc2c1c(=O)n(C)c(=O)n2C (stereo not drawn) 8.4%
CC1CN(C(=O)c2ccc3c(c2)OCO3)OC(c2ccccc2)O1 (stereo not drawn) 35%
O=C(Oc1ccc2c(c1)CCC2)N1CCOCC1 0.4%
Cc1nnc(NC(=O)CSc2nccn2-c2cccc(C)c2C)s1 39.9%
CN1CCN(Cc2nc3c(c(=O)n(C)c(=O)n3C)n2Cc2cccc3ccccc23)CC1 -8.7%
Cc1cc(C)cc(OCc2nnc(SCC(=O)Nc3ccccc3)o2)c1 -3%
COc1ccc(-n2cnc3cc(NCc4ccco4)ccc32)cc1 32.8%
Cc1ccc(-n2ncc3c(Nc4cccc(C(=O)O)c4)ncnc32)cc1 29.6%
COC(=O)Cc1cc(=O)n(-c2nc3ccccc3s2)[nH]1 18.5%
COc1ccc(CCN=C2SCC(=O)N2C)cc1OC 15.5%
CCOc1ccccc1C(=O)NCc1ccco1 -0.6%
CCCCN(CC)C(=O)CN(C)S(=O)(=O)c1cccc2nsnc12 16.6%
Cc1ccc(S(=O)(=O)N(CC(=O)N/N=C/c2ccc(F)cc2)c2cccc3cccnc23)cc1 9.7%
COCCN1Cc2cccc(C(=O)Nc3ccccc3OC)c2C1=O 34.5%
C=CCNC(=O)c1ccc(C)c(Br)c1 -17.9%
CC(=O)Nc1cccc(-c2cnc3ccccc3n2)c1 49.7%
CCCCNC(=O)C(=O)c1ccccc1NC(C)=O 15.4%
Cc1nc2nc(C)c(CCC(=O)N3CCN(c4ccccc4)CC3)c(C)n2n1 0.9%
CCOCCCNC(=O)C(NC(=O)c1ccc(=O)[nH]c1)c1ccc(Cl)cc1 (stereo not drawn) 2.5%
c1ccc(-c2cn3cccnc3n2)cc1 -1.3%
CCC(=O)Nc1ccccc1C(=O)N1CCN(Cc2ccccc2)CC1 15.3%
COc1cc(-c2nnc(Cn3cc(C(F)(F)F)ccc3=O)o2)cc(OC)c1OC 12%
CCCNC(=O)c1ccccc1NC(=O)CSCc1ccc(OC)cc1 15.3%
CCc1c(C)nc2cc(C)[nH]n2c1=O 16.4%
CCOC(=O)c1c(NC(=O)CCl)sc(C(=O)N(CC)CC)c1C 49.6%
O=S(=O)(c1ccc(Br)cc1)n1ccc2ccccc21 -2.4%
CC(CCc1ccccc1)NC(=O)c1ccc(Br)o1 (stereo not drawn) 18.7%
O=c1c2cc3c(=O)n(CC4CCCO4)c(=O)c3cc2c(=O)n1CC1CCCO1 (stereo not drawn) 3.8%
COc1cccc(N(CC(=O)Nc2cccc(F)c2)S(C)(=O)=O)c1 45.4%
COc1cc(OC)cc(C(=O)NCCSCc2ccco2)c1 -1.5%
CCOC(=O)C1CCCN(C(=O)C2CCN(c3nnc(-n4cccc4)s3)CC2)C1 (stereo not drawn) 25.6%
CCOc1ccc(C(=O)NC2CCN(S(=O)(=O)CC)CC2)cc1 2.4%
CN(CC#CCC(c1ccccc1)c1ccccc1)C(C)(C)C 25.6%
COc1ccc(CNC(=O)C2CCN(S(=O)(=O)N3CCOCC3)CC2)cc1 -2.7%
